Laboratory results from PubChem BioAssay AID1159580 (chemical genetic matrix, 2015).
Values joined by “and” are separate entries in the source; they are usually repeats but may differ in a detail not shown here. Equal values may be shown once. Hit rate of the full screen: of about 5,500 compounds, about 2,000 (36%) were called active. Another 18% or so got no clear call; they are omitted. This is one part of the list. Unmarked numbers belong to inactive results. Cut-off read from the data, not from the text of the source: active = normalized growth mostly below about 0.91 (no sharp cut-off); inconclusive = no clear call, values can overlap the other calls; inactive = mostly above about 0.92.

Assay: chemical genetic growth profiling, strain panel (AID 1159580);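 note: tested at 20 µM; growth read once vehicle control cultures reached saturation at 30 °C; 1 = growth at the plate median or of vehicle wells; lower values mean less growth of the strain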
Conditions: S. cerevisiae deletion strains, growth OD

CC(=O)OC1CCC2C3CCc4cc(O)ccc4C3CCC12C (stereo not given)
normalized growth (locus YAL021C, strain ccr4, stronger effect = lower value): 0.975
normalized growth (locus YAL026C, strain drs2, stronger effect = lower value): 0.96
normalized growth (locus YAL030W, strain snc1, stronger effect = lower value): 0.984
normalized growth (locus YBL061C, strain skt5, stronger effect = lower value): 0.893 (active)
normalized growth (locus YBR009C, strain hhf1, stronger effect = lower value): 0.969
normalized growth (locus YBR021W, strain FUR4, stronger effect = lower value): 0.934
normalized growth (locus YBR023C, strain chs3, stronger effect = lower value): 0.881 (active)
normalized growth (locus YBR171W, strain sec66, stronger effect = lower value): 0.996
normalized growth (locus YBR229C, strain ROT2, stronger effect = lower value): 1.01
normalized growth (locus YBR231C, strain swc5, stronger effect = lower value): 0.966
normalized growth (locus YBR279W, strain paf1, stronger effect = lower value): 0.979
normalized growth (locus YCL011C, strain gbp2, stronger effect = lower value): 0.929
normalized growth (locus YCL016C, strain dcc1, stronger effect = lower value): 0.954
normalized growth (locus YCL029C, strain bik1, stronger effect = lower value): 0.99
normalized growth (locus YCL061C, strain MRC1, stronger effect = lower value): 0.984
normalized growth (locus YCL069W, strain vba3, stronger effect = lower value): 1.02
normalized growth (locus YCR088W, strain abp1, stronger effect = lower value): 0.957
normalized growth (locus YDL005C, strain med2, stronger effect = lower value): 0.973
normalized growth (locus YDL035C, strain GPR1, stronger effect = lower value): 0.973
normalized growth (locus YDL040C, strain nat1, stronger effect = lower value): 1.01
normalized growth (locus YDL074C, strain BRE1, stronger effect = lower value): 0.827
normalized growth (locus YDL101C, strain DUN1, stronger effect = lower value): 0.98
normalized growth (locus YDL134C, strain PPH21, stronger effect = lower value): 0.973
normalized growth (locus YDL185W, strain tfp1, stronger effect = lower value): 1.02
normalized growth (locus YDL192W, strain arf1, stronger effect = lower value): 1.03
normalized growth (locus YDR001C, strain nth1, stronger effect = lower value): 0.999
normalized growth (locus YDR069C, strain doa4, stronger effect = lower value): 0.957
normalized growth (locus YDR101C, strain arx1, stronger effect = lower value): 1
normalized growth (locus YDR137W, strain rgp1, stronger effect = lower value): 0.797 (active)
normalized growth (locus YDR150W, strain NUM1, stronger effect = lower value): 1.01
normalized growth (locus YDR159W, strain sac3, stronger effect = lower value): 0.842 (active)
normalized growth (locus YDR162C, strain NBP2, stronger effect = lower value): 1
normalized growth (locus YDR195W, strain ref2): 0.746 (active)
normalized growth (locus YDR297W, strain sur2, stronger effect = lower value): 0.993
normalized growth (locus YDR318W, strain mcm21, stronger effect = lower value): 1
normalized growth (locus YDR334W, strain swr1, stronger effect = lower value): 1.01
normalized growth (locus YDR335W, strain msn5, stronger effect = lower value): 0.921
normalized growth (locus YDR388W, stronger effect = lower value): 0.997
normalized growth (locus YDR392W, strain spt3, stronger effect = lower value): 0.608 (active)
normalized growth (locus YDR502C, strain sam2, stronger effect = lower value): 0.991
normalized growth (locus YEL003W, strain gim4, stronger effect = lower value): 0.993
normalized growth (locus YEL037C, strain rad23, stronger effect = lower value): 1
normalized growth (locus YEL061C, strain CIN8 (second series), stronger effect = lower value): 0.978
normalized growth (locus YEL061C, strain CIN8, stronger effect = lower value): 0.998
normalized growth (locus YER015W, strain faa2, stronger effect = lower value): 0.981
normalized growth (locus YER016W, strain bim1, stronger effect = lower value): 0.918 (active)
normalized growth (locus YER110C, stronger effect = lower value): 0.995
normalized growth (locus YER111C, strain swi4, stronger effect = lower value): 0.955
normalized growth (locus YER155C, strain BEM2 (second series), stronger effect = lower value): 0.934
normalized growth (locus YER155C, strain BEM2, stronger effect = lower value): 0.913 (active)
normalized growth (locus YER167W, strain BCK2, stronger effect = lower value): 0.988
normalized growth (locus YFR010W, strain ubp6, stronger effect = lower value): 0.963
normalized growth (locus YGL078C, strain dbp3, stronger effect = lower value): 1.01
normalized growth (locus YGL086W, strain mad1, stronger effect = lower value): 0.979
normalized growth (locus YGL167C, strain pmr1, stronger effect = lower value): 0.999
normalized growth (locus YGL173C, strain kem1, stronger effect = lower value): 0.991
normalized growth (locus YGL227W, strain vid30, stronger effect = lower value): 1.01
normalized growth (locus YGL240W, strain doc1, stronger effect = lower value): 0.968
normalized growth (locus YGL248W, strain PDE1, stronger effect = lower value): 0.954
normalized growth (locus YGL253W, strain hxk2, stronger effect = lower value): 0.96
normalized growth (locus YGR078C, strain PAC10, stronger effect = lower value): 0.899
normalized growth (locus YGR135W, strain pre9, stronger effect = lower value): 1.03
normalized growth (locus YGR229C, strain SMI1, stronger effect = lower value): 0.849
normalized growth (locus YGR252W, strain gcn5, stronger effect = lower value): 0.986
normalized growth (locus YHR013C, strain ard1, stronger effect = lower value): 0.985
normalized growth (locus YHR027C, strain rpn1, stronger effect = lower value): 0.975
normalized growth (locus YHR030C, strain SLT2, stronger effect = lower value): 1.01 and 0.911
normalized growth (locus YHR079C, strain IRE1 (second series), stronger effect = lower value): 1
normalized growth (locus YHR079C, strain IRE1, stronger effect = lower value): 0.938
normalized growth (locus YHR094C, strain hxt1, stronger effect = lower value): 1.02
normalized growth (locus YHR129C, strain ARP1, stronger effect = lower value): 1
normalized growth (locus YHR142W, strain chs7, stronger effect = lower value): 0.903
normalized growth (locus YHR200W, strain rpn10, stronger effect = lower value): 1.02
normalized growth (locus YIL066C, strain RNR3, stronger effect = lower value): 0.962
normalized growth (locus YIL073C, strain SPO22, stronger effect = lower value): 0.957
normalized growth (locus YIL125W, strain kgd1, stronger effect = lower value): 1.01
normalized growth (locus YIR030C, strain dcg1, stronger effect = lower value): 1.02
normalized growth (locus YJL092W, strain hpr5, stronger effect = lower value): 0.986
normalized growth (locus YJL095W, strain BCK1 (second series), stronger effect = lower value): 1
normalized growth (locus YJL095W, strain BCK1, stronger effect = lower value): 0.892 and 0.899
normalized growth (locus YJL115W, strain asf1, stronger effect = lower value): 1.01
normalized growth (locus YJL129C, strain trk1, stronger effect = lower value): 0.92
normalized growth (locus YJL134W, strain LCB3, stronger effect = lower value): 1.01
normalized growth (locus YJL154C, strain vps35, stronger effect = lower value): 0.988
normalized growth (locus YJL164C, strain tpk1, stronger effect = lower value): 0.954
normalized growth (locus YJL166W, strain qcr8, stronger effect = lower value): 0.974
normalized growth (locus YJL168C, strain set2, stronger effect = lower value): 1.01
normalized growth (locus YJL187C, strain SWE1 (second series), stronger effect = lower value): 0.944
normalized growth (locus YJR043C, strain POL32, stronger effect = lower value): 0.938
normalized growth (locus YJR066W, strain TOR1, stronger effect = lower value): 0.905
